Laboratory results as given in PubChem BioAssay (NCI).
Compounds without any hit were thinned out: in the full panel of roughly 83,000, 20% have a hit.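 Each cell line was grown in a 96-well plate and treated with one concentration of compound for 48 hours. Values below 10 were considered active.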 A number with no mark means an inactive call. Activity calls are given as the source filed them.

How the values were obtained:
Assay in all cases: NCI-60 one-dose screen, 48 h (100 = growth as untreated, 0 = no growth, -100 = all killed)
Conditions in all cases: 10 µM
[1] = test system: DU-145 prostate
[2] = test system: K-562 leukemia
[3] = test system: MALME-3M melanoma
[4] = test system: MDA-MB-231 breast
[5] = test system: RXF 393 renal
[6] = test system: SF-268 CNS
[7] = test system: SF-295 CNS
[8] = test system: SF-539 CNS
[9] = test system: UACC-257 melanoma
[10] = test system: M14 melanoma
[11] = test system: HCT-15 colon
[12] = test system: HT29 colon
[13] = test system: SNB-75 CNS
[14] = test system: SNB-19 CNS
[15] = test system: U251 CNS
[16] = test system: PC-3 prostate
[17] = test system: SK-MEL-5 melanoma
[18] = test system: UACC-62 melanoma
[19] = test system: LOX IMVI melanoma
[20] = test system: SK-MEL-28 melanoma

## O=C(CCCCC(=O)Oc1c(Cl)cc(Cl)cc1[N+](=O)[O-])Oc1c(Cl)cc(Cl)cc1[N+](=O)[O-]
[1]
  growth: 106%
[2]
  growth: 85.9%
[3]
  growth: 98.8%
[4]
  growth: 106%
[5]
  growth: 120%
[6]
  growth: 96.3%
[7]
  growth: 97.2%
[8]
  growth: 100%
[9]
  growth: 99.5%
[10]
  growth: 103%
[11]
  growth: 100%
[12]
  growth: 103%
[13]
  growth: 93.9%
[14]
  growth: 105%
[15]
  growth: 98%
[16]
  growth: 104%
[17]
  growth: 102%
[18]
  growth: 102%
[19]
  growth: 92%
[20]
  growth: 111%

## Cc1c(O)c(=O)ccn1C1CCC(CC2CCC(n3ccc(=O)c(O)c3C)CC2)CC1 (stereo not given)
[1]
  growth: 39.6%
[2]
  growth: 18.3%
[3]
  growth: 63.8%
[4]
  growth: 43.4%
[5]
  growth: 44.1%
[6]
  growth: 30.1%
[7]
  growth: 54.9%
[8]
  growth: 11.9%
[9]
  growth: 45.5%
[10]
  growth: 47.2%
[11]
  growth: 18.9%
[12]
  growth: 33.8%
[13]
  growth: 21.1%
[14]
  growth: 30.2%
[15]
  growth: 30.2%
[16]
  growth: 41.7%
[17]
  growth: 29.2%
[18]
  growth: 14.6%
[19]
  growth: 25%
[20]
  growth: 49.4%

## COc1cc2cc(Oc3ccc(NC(=O)c4ccccc4)cc3)c(C)nc2cc1OC
[1]
  growth: 100%
[2]
  growth: 88.1%
[3]
  growth: 93.6%
[4]
  growth: 66%
[5]
  growth: 53.3%
[6]
  growth: 65.5%
[7]
  growth: 72.2%
[8]
  growth: 97.6%
[9]
  growth: 95.2%
[10]
  growth: 121%
[11]
  growth: 94.3%
[12]
  growth: 104%
[13]
  growth: 54.1%
[14]
  growth: 98.6%
[15]
  growth: 59.3%
[16]
  growth: 75.4%
[17]
  growth: 80.2%
[18]
  growth: 95.9%
[19]
  growth: 86.5%
[20]
  growth: 92.9%

## CC(C)(C)OC(=O)N1CCc2c(sc3ncnc(N/N=C/c4ccc(Br)cc4)c23)C1
[1]
  growth: 92.6%
[2]
  growth: 15.1%
[3]
  growth: 51.3%
[4]
  growth: 73.2%
[5]
  growth: 66.4%
[6]
  growth: 82.2%
[7]
  growth: 49%
[8]
  growth: 60.7%
[9]
  growth: 73.4%
[10]
  growth: 47.7%
[11]
  growth: 28.1%
[12]
  growth: 33.8%
[13]
  growth: 61.8%
[14]
  growth: 69.5%
[15]
  growth: 67.3%
[16]
  growth: 44%
[17]
  growth: 24%
[18]
  growth: 42.2%
[19]
  growth: 54.8%
[20]
  growth: 63.2%

## C/C(=N\O)c1ccc(NC(=O)CSc2nnc(-c3ccccc3)n2-c2ccccc2)cc1
[1]
  growth: 90.6%
[2]
  growth: 95.8%
[3]
  growth: 82.9%
[4]
  growth: 67.9%
[5]
  growth: 99.9%
[6]
  growth: 99.8%
[7]
  growth: 92.2%
[8]
  growth: 52.6%
[9]
  growth: 94.5%
[10]
  growth: 91.8%
[11]
  growth: 97.5%
[12]
  growth: 84%
[13]
  growth: 45.8%
[14]
  growth: 97.2%
[15]
  growth: 59.2%
[16]
  growth: 73.7%
[17]
  growth: 48.6%
[18]
  growth: 81.9%
[19]
  growth: 63.6%
[20]
  growth: 97.7%

## COc1ccc2cc(-c3nc4ccccc4s3)c(Cl)nc2c1OC
[1]
  growth: 113%
[2]
  growth: 92.3%
[3]
  growth: 109%
[4]
  growth: 87.3%
[5]
  growth: 104%
[6]
  growth: 93.3%
[7]
  growth: 108%
[8]
  growth: 99%
[9]
  growth: 109%
[10]
  growth: 102%
[11]
  growth: 97%
[12]
  growth: 104%
[13]
  growth: 82.1%
[14]
  growth: 93.9%
[15]
  growth: 107%
[16]
  growth: 92.6%
[17]
  growth: 92.9%
[18]
  growth: 91.1%
[19]
  growth: 90.6%
[20]
  growth: 107%

## Cc1ccc(NCCN(C)CC(C)O)c2c(=O)c3ccc(Cl)cc3sc12 (stereo not given)
[1]
  growth: 59.7%
[2]
  growth: -61.2% (active)
[3]
  growth: -24.2% (active)
[4]
  growth: -16.4% (active)
[5]
  growth: 22.9%
[6]
  growth: 58.4%
[7]
  growth: 82.6%
[8]
  growth: 81.5%
[9]
  growth: 24.7%
[10]
  growth: -74.7% (active)
[11]
  growth: 21.2%
[12]
  growth: -27% (active)
[13]
  growth: 76.3%
[14]
  growth: 55%
[15]
  growth: 8.57% (active)
[16]
  growth: 48.2%
[17]
  growth: 46.9%
[18]
  growth: -68.7% (active)
[19]
  growth: -82.9% (active)
[20]
  growth: -53.5% (active)

## O=S(=O)(O)c1ccc(Cl)cc1
[1]
  growth: 101%
[2]
  growth: 99.7%
[3]
  growth: 98.2%
[4]
  growth: 107%
[5]
  growth: 123%
[6]
  growth: 95.1%
[7]
  growth: 109%
[8]
  growth: 102%
[9]
  growth: 99.2%
[10]
  growth: 99.7%
[11]
  growth: 100%
[12]
  growth: 93.6%
[13]
  growth: 100%
[14]
  growth: 102%
[15]
  growth: 101%
[16]
  growth: 96.5%
[17]
  growth: 98.3%
[18]
  growth: 99.8%
[19]
  growth: 96.3%
[20]
  growth: 113%

## O=C(Nc1cc(Cl)cc2c1-c1ccc(Cl)cc1C2O)C(Cl)Cl (stereo not given)
[1]
  growth: 60.1%
[2]
  growth: 81.9%
[3]
  growth: 105%
[4]
  growth: 74.4%
[5]
  growth: 63.8%
[6]
  growth: 91.9%
[7]
  growth: 83.4%
[8]
  growth: 84.2%
[9]
  growth: 89.8%
[10]
  growth: 85.3%
[11]
  growth: 82.5%
[12]
  growth: 84.9%
[13]
  growth: 65.9%
[14]
  growth: 70%
[15]
  growth: 78.4%
[16]
  growth: 67.7%
[17]
  growth: 41.5%
[18]
  growth: 60.3%
[19]
  growth: 76.2%
[20]
  growth: 84.6%

## CCNCC(=O)Nc1ccc(C(=O)OCC)cc1
[1]
  growth: 104%
[2]
  growth: 96.6%
[3]
  growth: 110%
[4]
  growth: 119%
[5]
  growth: 124%
[6]
  growth: 93.6%
[7]
  growth: 102%
[8]
  growth: 100%
[9]
  growth: 96.7%
[10]
  growth: 102%
[11]
  growth: 104%
[12]
  growth: 90.7%
[13]
  growth: 86.6%
[14]
  growth: 109%
[15]
  growth: 97.7%
[16]
  growth: 98.3%
[17]
  growth: 108%
[18]
  growth: 99.2%
[19]
  growth: 95%
[20]
  growth: 103%

## COc1ccc(/C=C2\CCCC3C2=Nc2ccccc2NC3c2ccc(OC)cc2)cc1 (stereo not given)
[1]
  growth: 101%
[2]
  growth: 50.9%
[3]
  growth: 94.3%
[4]
  growth: 82.4%
[5]
  growth: 99.9%
[6]
  growth: 102%
[7]
  growth: 89.8%
[8]
  growth: 135%
[9]
  growth: 81.9%
[10]
  growth: 71.1%
[11]
  growth: 93.9%
[12]
  growth: 74.8%
[13]
  growth: 101%
[14]
  growth: 92%
[15]
  growth: 80.9%
[16]
  growth: 86.9%
[17]
  growth: 88.5%
[18]
  growth: 68%
[19]
  growth: 57.4%
[20]
  growth: 98.3%

## Cc1c(Cl)cccc1NC(=O)CCCl
[1]
  growth: 106%
[2]
  growth: 88.2%
[3]
  growth: 108%
[4]
  growth: 121%
[5]
  growth: 112%
[6]
  growth: 97.8%
[7]
  growth: 106%
[8]
  growth: 102%
[9]
  growth: 89.2%
[10]
  growth: 97%
[11]
  growth: 110%
[12]
  growth: 95.4%
[13]
  growth: 98.1%
[14]
  growth: 96.7%
[15]
  growth: 91%
[16]
  growth: 94.3%
[17]
  growth: 104%
[18]
  growth: 93.2%
[19]
  growth: 101%
[20]
  growth: 108%

## COc1ccc(-c2cc(-c3ccc(Cl)cc3)nc(SCCCCCCC(=O)NO)n2)cc1OC
[1]
  growth: 82.4%
[2]
  growth: 36.1%
[3]
  growth: 42.5%
[4]
  growth: 70.8%
[5]
  growth: 57.5%
[6]
  growth: 91.9%
[7]
  growth: 77.1%
[8]
  growth: 58.4%
[9]
  growth: 72.1%
[10]
  growth: 44.4%
[11]
  growth: 30.5%
[12]
  growth: 46.7%
[13]
  growth: 34%
[14]
  growth: 60.6%
[15]
  growth: 59.8%
[16]
  growth: 58.6%
[17]
  growth: 1.04% (active)
[18]
  growth: 28.1%
[19]
  growth: 0.604% (active)
[20]
  growth: 72.9%

## Clc1ccc(C2=NN=C3C(Cc4ccccc4)=Nc4ccccc4N3C2)cc1
[1]
  growth: 70.1%
[2]
  growth: 30.1%
[3]
  growth: 95.5%
[4]
  growth: 68.9%
[5]
  growth: 82.1%
[6]
  growth: 66.7%
[7]
  growth: 86.3%
[8]
  growth: 105%
[9]
  growth: 104%
[10]
  growth: 75.8%
[11]
  growth: 68.6%
[12]
  growth: 84.6%
[13]
  growth: 98.5%
[14]
  growth: 93.3%
[15]
  growth: 62.1%
[16]
  growth: 65.1%
[17]
  growth: 80.3%
[18]
  growth: 79.6%
[19]
  growth: 65.2%
[20]
  growth: 83.4%

## Cc1nn(-c2ccc(-c3ccc(OC(F)(F)F)cc3)cc2)c2nc(Cc3ccccc3)nc(N)c12
[1]
  growth: 75.5%
[2]
  growth: 63.7%
[3]
  growth: 83.8%
[4]
  growth: 48.3%
[5]
  growth: 77.9%
[6]
  growth: 54.3%
[7]
  growth: 47.7%
[8]
  growth: 80.3%
[9]
  growth: 78.8%
[10]
  growth: 69%
[11]
  growth: 76.9%
[12]
  growth: 59.6%
[13]
  growth: 34.9%
[14]
  growth: 39.3%
[15]
  growth: 20.7%
[16]
  growth: 64.4%
[17]
  growth: 87.7%
[18]
  growth: 85.6%
[19]
  growth: 31%
[20]
  growth: 103%
